Assay results reported in PubChem BioAssay (NCI).
“And” between values parts separate entries of the source, which are not always exact repeats. Equal entries are not always repeated. This is part of a sample that, as a whole, favours compounds with a hit. Of some 83,000 tested, about 20% had one in any assay.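 Treatment: one concentration, 48 hours, 96-well format. Scoring: percent growth, with anything below 10 considered active.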 The source made the active and inactive calls.

Key:
Test in all cases: NCI-60 one-dose screen, 48 h (100 = growth as untreated, 0 = no growth, -100 = all killed)
Settings in all cases: 10 µM
[1] = tested on: SK-MEL-2 melanoma
[2] = tested on: SN12C renal
[3] = tested on: UO-31 renal
[4] = tested on: TK-10 renal
[5] = tested on: ACHN renal
[6] = tested on: CAKI-1 renal
[7] = tested on: A498 renal
[8] = tested on: MOLT-4 leukemia
[9] = tested on: EKVX NSCLC
[10] = tested on: CCRF-CEM leukemia

SMILES | growth [1] | growth [2] | growth [3] | growth [4] | growth [5] | growth [6] | growth [7] | growth [8] | growth [9] | growth [10]
CCO/C=C1\SC(=S)N(c2cccc(O)c2)C1=O | 87.4% (inactive) | 98.1% (inactive) | 79.5% (inactive) | 88.3% (inactive) | 102% (inactive) | 98.9% (inactive) | 118% (inactive) | 96.7% (inactive) |  | 
CCCCCC(C)c1ccc(O)c(C)c1 (configuration not stated) | 104% (inactive) |  | 83.5% (inactive) | 107% (inactive) | 101% (inactive) | 103% (inactive) | 81.9% (inactive) | 93% (inactive) | 108% (inactive) | 
O=C(O)COc1ccc(OCC(=O)O)cc1 | 64.9% (inactive) | 2.58% (active) | 50.5% (inactive) | 20.6% (inactive) | 30.1% (inactive) | 90.7% (inactive) | -14.2% (active) | 9.12% (active) | 51.8% (inactive) | 2.46% (active)
O=C(/C=C/c1ccccn1)c1ccccc1 | 79.3% (inactive) | 61.2% (inactive) | 56.5% (inactive) | 19.5% (inactive) | -27.1% (active) |  | 78.9% (inactive) | 3.13% (active) | 93.8% (inactive) | -12.6% (active)
Clc1ccc(/C=C/c2ccccn2)c(Cl)c1 | 107% (inactive) | 94.4% (inactive) | 59.6% (inactive) | 98% (inactive) | 104% (inactive) | 72.7% (inactive) |  | 79.5% (inactive) | 58.9% (inactive) | 
COC(=O)C1C(O)C(C)C(O)C(C)C=C(C)C2=C3C(=C(C)C(=O)c4c(O)c(c(C)c(OC(C)=O)c43)NC(=O)C(C)=C/C=C\C(C)C(O)C(C)C1O)OCO2 (configuration not stated) | 26.5% (inactive) | 99.8% (inactive) | 89.3% (inactive) | 118% (inactive) | 104% (inactive) | 133% (inactive) | 123% (inactive) | 153% (inactive) | 119% (inactive) | 103% (inactive)
CS(=O)(=O)OC1CC(n2ccc(=O)[nH]c2=O)OC1COC(c1ccccc1)(c1ccccc1)c1ccccc1 (configuration not stated) |  | 103% (inactive) | 81.5% (inactive) | 105% (inactive) | 103% (inactive) | 103% (inactive) | 107% (inactive) |  |  | 
CCCCCCCCCCCCSC(=NC)NC | 79.2% (inactive) and 95.8% (inactive) | 39.4% (inactive) and 60.4% (inactive) | 35.2% (inactive) and 49.6% (inactive) | 62.1% (inactive) and 71.2% (inactive) | 43% (inactive) and 86.4% (inactive) | 45.8% (inactive) and 73.6% (inactive) | 72.3% (inactive) | 1.27% (active) and 19.1% (inactive) | 71.1% (inactive) | 23.7% (inactive)
OC(CN1CCCC2CCCCC21)c1cc2ccccc2c2ccccc12 (configuration not stated) | 42.8% (inactive) | 49.7% (inactive) | 35.6% (inactive) | 52.6% (inactive) | 29.1% (inactive) | 41.2% (inactive) | 58.8% (inactive) | -1.89% (active) | 42.3% (inactive) | 68.2% (inactive)
CCCCCCCCCCCC[N+](C)(C)Cc1ccccc1 | -11.9% (active) | 10.1% (inactive) | 55.4% (inactive) | -1.57% (active) | 78.7% (inactive) | 82.1% (inactive) | 79% (inactive) | -21.9% (active) |  | -15.9% (active)
COc1ccc(CC(=O)c2ccc(O)cc2O)cc1 |  | 123% (inactive) | 98.5% (inactive) | 122% (inactive) | 118% (inactive) |  | 128% (inactive) |  | 104% (inactive) | 104% (inactive)
CCC(C)(C)c1cc(O)c(C(C)(C)CC)cc1O | 24.4% (inactive) | 36.5% (inactive) |  | 63.2% (inactive) | 43.4% (inactive) | 41.4% (inactive) | 50.1% (inactive) | 24.7% (inactive) | 43.4% (inactive) | 
O=C(/C=C/c1cccnc1)c1ccccc1 | 94.2% (inactive) | 100% (inactive) | 84.1% (inactive) | 93.9% (inactive) | 79.8% (inactive) |  | 89.7% (inactive) | 82.3% (inactive) | 103% (inactive) | 41.3% (inactive)
CCCCCCCCCCCCCCCCCCOCC(COP(=O)([O-])OCC[N+](C)(C)C)OC (configuration not stated) | 101% (inactive) | 89.7% (inactive) | 94.9% (inactive) | 64% (inactive) | 93.7% (inactive) | 69% (inactive) |  | 89.4% (inactive) | 119% (inactive) | 63.9% (inactive)
CC(C)(C)CC(C)(C)c1ccc(OCCO)cc1 |  | 103% (inactive) | 88.2% (inactive) | 78.2% (inactive) | 117% (inactive) | 115% (inactive) | 115% (inactive) | 85.4% (inactive) | 122% (inactive) | 106% (inactive)
Cc1nc(N=C(N)N)nc2ccc3ccccc3c12 | -19% (active) | -22.6% (active) | 5.39% (active) | 3.86% (active) | 15.1% (inactive) | 75.2% (inactive) | 32.9% (inactive) | -28.2% (active) |  | -25.9% (active)
NNc1c2ccccc2nc2ccccc12 |  | 52.2% (inactive) | 61.4% (inactive) | 45.4% (inactive) | 46.7% (inactive) |  | 49.3% (inactive) | 29% (inactive) | 58.3% (inactive) | 37.7% (inactive)
